Laboratory results from PubChem BioAssay AID493168 (National Center for Advancing Translational Sciences (NCATS), 2011).
Records with an inconclusive call do not appear. Where a call stands in place of a potency, no number is given. Active and inactive are the calls of the source. Calls follow the shape of the dose curve; as a rule, active = well fitted inhibition curve with a large enough effect; inconclusive = small, poorly fitted or top-dose-only effect, or effect the other way; inactive = flat fitted curve, though single readings scatter.

Target: Ubiquitin carboxyl-terminal hydrolase 2 (Homo sapiens) (UniProt O75604)
Test: Confirmation Assay for Inhibitors of Ubiquitin-specific Protease USP2a Using CHOP2 as the Reporter; also: nearly all actives have a fitted effect of over 55% in size
Conditions: USP2 core, Ub-CHOP2 coupled reporter fluorescence; series mostly up to 38.3 µM
Procedure, shortened: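 USP2 core (10 nM final) was preincubated with compound for 30 min at RT in Tris-HCl pH 8.0, CaCl2, beta-mercaptoethanol, CHAPS. Ub-CHOP2 and reporter substrate (25 nM final each) were added, and fluorescence (Ex 485/Em 531 nm) was read after 60 min.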
Potency is read from the fitted curve at half-maximal effect.

Sequence of Ubiquitin carboxyl-terminal hydrolase 2 (Homo sapiens) (O75604 whole entry, looked up): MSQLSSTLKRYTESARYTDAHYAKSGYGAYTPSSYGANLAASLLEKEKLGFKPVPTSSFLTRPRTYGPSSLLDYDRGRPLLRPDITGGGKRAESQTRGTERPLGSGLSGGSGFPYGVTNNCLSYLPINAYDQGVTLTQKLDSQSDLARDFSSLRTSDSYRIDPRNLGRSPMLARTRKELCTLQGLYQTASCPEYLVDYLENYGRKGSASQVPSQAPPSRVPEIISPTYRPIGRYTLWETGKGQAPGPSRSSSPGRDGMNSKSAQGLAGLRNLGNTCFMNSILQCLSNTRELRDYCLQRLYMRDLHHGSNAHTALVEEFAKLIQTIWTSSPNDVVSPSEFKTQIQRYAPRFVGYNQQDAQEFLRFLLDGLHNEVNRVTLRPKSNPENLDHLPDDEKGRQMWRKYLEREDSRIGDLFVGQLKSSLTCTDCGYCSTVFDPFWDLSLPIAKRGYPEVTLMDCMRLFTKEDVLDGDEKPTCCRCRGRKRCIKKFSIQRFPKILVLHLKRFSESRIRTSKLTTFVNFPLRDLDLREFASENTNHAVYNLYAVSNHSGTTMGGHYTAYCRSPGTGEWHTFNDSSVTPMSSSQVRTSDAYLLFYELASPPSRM

CCOc1ccc(NC(=O)CSc2nnc(Cn3c(=O)sc4ccccc43)n2C)cc1
Potency: inactive

COc1ccc(NC(=O)c2cc(-c3ccco3)nc3ccccc23)cc1S(=O)(=O)N1CCOCC1
Potency: 18.5 µM (active)

CCCC(c1nnnn1Cc1ccc(OC)cc1)N1CCC(C(N)=O)CC1 (stereo unspecified)
Potency: inactive

O=C(C[n+]1cccc(C(=O)N/N=C/c2ccc(Br)cc2)c1)c1ccccc1
Potency: inactive

CC1(C)CC(=O)C=C(NCc2cccs2)C1
Potency: inactive

CCOC(=O)c1c(C)c(C(=O)O)n(C)c1C
Potency: inactive

O=C(NCC(c1cccnc1)N1CCN(c2ccc(F)cc2)CC1)OCc1ccccc1 (stereo unspecified)
Potency: inactive

CCc1sc(/C=C(/C#N)C(N)=S)cc1[N+](=O)[O-]
Potency: inactive

CCN(CC)S(=O)(=O)c1ccc(-c2nnc(SCC(=O)Nc3ccc4c(c3)OCO4)o2)cc1
Potency: inactive

CCCOc1ccc(N2C(=O)CC(NCCc3ccc(S(N)(=O)=O)cc3)C2=O)cc1 (stereo unspecified)
Potency: inactive

O=C(Nc1ccc(N2CCCC2)c(Cl)c1)c1ccc(Br)o1
Potency: inactive
